Consider 29 molecules from PubChem BioAssay AID2014 (Sanford-Burnham Center for Chemical Genomics, 2009).

Out of some 290,000 compounds screened, about 3,000 (1%) were called active. This is one part of a sample in which actives are shown more often than they occur. How the calls were made is not given here.

The test concerns the target Polyadenylate-binding protein 1 (Homo sapiens) (UniProt P11940). The test can be described thus: blockers of PABP interaction with poly(A) – biochemical, fluorescence polarization, uHTS, primary screen (AID 2014).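 Further: calls also rest on retests at 20 µM and on dose response follow-up.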 Conditions: PABP-poly(A) RNA binding, stronger effect = higher value. In general terms: Polarisation of emitted light reports the rotation of a fluorescent probe.

Polyadenylate-binding protein 1 (Homo sapiens), sequence (P11940 whole entry, looked up): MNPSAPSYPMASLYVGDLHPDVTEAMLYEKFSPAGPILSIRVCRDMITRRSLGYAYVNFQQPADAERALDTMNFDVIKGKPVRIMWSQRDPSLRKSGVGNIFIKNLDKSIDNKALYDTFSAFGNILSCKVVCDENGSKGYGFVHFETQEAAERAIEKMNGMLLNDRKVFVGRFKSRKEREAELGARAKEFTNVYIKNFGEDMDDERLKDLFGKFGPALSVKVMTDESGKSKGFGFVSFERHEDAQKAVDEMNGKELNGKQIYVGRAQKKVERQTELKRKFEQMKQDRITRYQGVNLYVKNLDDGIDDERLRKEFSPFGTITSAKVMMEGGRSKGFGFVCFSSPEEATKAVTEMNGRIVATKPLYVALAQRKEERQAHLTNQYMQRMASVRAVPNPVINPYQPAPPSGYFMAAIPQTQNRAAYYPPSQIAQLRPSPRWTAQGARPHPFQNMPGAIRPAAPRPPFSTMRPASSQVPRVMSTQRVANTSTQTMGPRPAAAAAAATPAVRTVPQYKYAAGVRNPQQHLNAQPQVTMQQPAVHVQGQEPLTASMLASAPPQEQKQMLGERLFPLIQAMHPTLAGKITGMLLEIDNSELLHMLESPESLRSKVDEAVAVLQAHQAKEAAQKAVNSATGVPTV

Take `O=C(Cc1ccccc1)n1nc(-c2ccccc2)nc1NCc1ccco1`: the inhibition (usually the drop in the measured response relative to a control, in per cent) (at 35 µM) is -0.2% (inactive).
As for `CCc1c(-c2ccccc2)nc(N)c(C#N)c1-c1cccs1`, the inhibition (at 35 µM) is -4.1% (inactive).
With `C[N+](C)(C)CCNC(=O)c1cc[n+](Cc2ccccc2)c(/C=N/O)c1`, the inhibition is, setting by setting: (at 35 µM) 54.2% (active); (confirmation repeats, at 20 µM) 73.1%.
With `CC(C)Nc1ccc(-n2nc3ccccc3[n+]2[O-])cc1`, where the note is “at 35 µM”, the inhibition was 1% (inactive).
Take `COc1ccc(Nc2ccc([N+](=O)[O-])cn2)cn1`: the inhibition is, setting by setting: (at 35 µM) 39.7% (active); (confirmation repeats, at 20 µM) 54%.
As for `O=C(Nc1ccccc1)/C(=C\c1ccco1)NC(=O)c1ccco1`, under “at 35 µM”, the inhibition is 14.9% (inactive).
Same read-out and setting: then `COc1ccc(C)cc1-n1nnnc1SCC(=O)c1cc(C)n(Cc2ccco2)c1C`, with 51.1% (active).
Turning to `COC(=O)c1sccc1NC(=O)COc1ccc(Cl)cc1`, the inhibition (at 35 µM) is 81% (active) and the inhibition (confirmation repeats, at 20 µM) is 58.4%.
Consider `Cc1ccccc1-n1cc(CNC(=O)C2CCC(=O)N(C3CC3)C2)cn1` (configuration not stated), for which the inhibition (at 35 µM) is -10.9% (inactive).
On the same count and under the same terms, then `O=C(NC(=S)Nc1ncccn1)c1ccccc1Br`, with 2.7% (inactive); and `COc1ccccc1C1CCN(c2ccc([N+](=O)[O-])cn2)CC1`, with 3.2% (inactive); and `CNC(=S)N1CCC(NC(=O)C(Cc2ccc(F)cc2)NC(C)=O)CC1` (configuration not stated), with 63.2% (active).
`CC1(C(=O)N/N=C/c2cc3c(cc2Br)OCO3)CC1(Br)Br` (configuration not stated): where the note is “at 35 µM”, the inhibition is -5.1% (inactive).
Same read-out and setting: then `Cc1ccc(-n2c(C)cc(/C=N/Nc3ccc([N+](=O)[O-])cn3)c2C)c(C)c1`, with 10.5% (inactive).
Still for that read-out and setting: then `O=C(CCc1nnc2ccc(NCCCN3CCCC3=O)nn12)NCc1ccccc1Cl`, with 2.5% (inactive).
In the case of `O=C(OCc1ccc(-c2ccccc2)cc1)c1cccc(O)c1`, the inhibition (at 35 µM) is 10.5% (inactive).
Regarding `Cc1cccc(NC(=O)Nc2nnc(-c3ccccc3)o2)c1`, the inhibition (at 35 µM) is -0.4% (inactive).
Same read-out and setting: then `CCN(CC(=O)NCc1cccs1)C(=O)c1ccccc1F`, with -8.7% (inactive); and `COc1ccc(-n2c(-c3ccc(OC)c(OC)c3)n[nH]c2=S)cc1`, with 4.9% (inactive).
Same read-out and setting: as for `CCCCOC(=O)Cn1c(=O)n(CC(=O)OCCCC)c2cc(C)ccc21`, the figure is -8.1% (inactive); as for `O=C1NN(c2ccccc2)C(=O)/C1=C/c1ccc(-c2cccc(C(=O)O)c2)o1`, 36.5% (inactive).
On to `COc1ccc(C(O)(C2CCCCC2)C(CN2CCCC2)c2ccccc2)cc1` (configuration not stated), for which the inhibition (at 35 µM) is 12.9% (inactive).
On the same count and under the same terms, then `COc1ccc(NC(=O)C(CC(C)C)NC(=O)C2CCC(C)CC2)cc1` (configuration not stated), with -2.9% (inactive).
On the same count and under the same terms, then `COc1ccc(N2CCN(C(=S)Nc3ccc(S(N)(=O)=O)cc3)CC2)cc1`, with -0.4% (inactive).
The same measure, in the same setting: as for `O=C(NCCc1nnc2ccc(SCC(=O)N3CCOCC3)nn12)c1ccccc1`, the figure is 6.6% (inactive).
As for `CC1CCN(S(=O)(=O)c2ccc3[nH]c(=O)ccc3c2)CC1`, for the setting “at 35 µM”, the inhibition is -3.1% (inactive).
The same measure, in the same setting: as for `Cc1cc(NC(=O)c2ccc(F)cc2)ccc1NC(=O)c1ccco1`, the figure is 1.1% (inactive); as for `COCCN1C=C2C(=O)C(C)(OC(=O)C3CCCC3)C(=O)C=C2C=C1c1ccsc1` (configuration not stated), 61% (active).
Same read-out and setting: then `Cc1cc(C)c2c(-c3ccc(F)cc3)c(C#N)c(=O)n(C)c2n1`, with -5.1% (inactive).
